Compound activity: PubChem, several laboratories
Myeloid diff MLP: induction of myeloid progenitor differentiation, primary screen, cell-based, flow cytometry, MLPCN library; ER-HoxA9 myeloid progenitors, lysozyme-GFP differentiation; calls only at 10 µM; 360,000 compounds, 1% hits; AID 624256, 2012;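 active = normalized GFP-positive differentiation at or above the plate's own cutoff, the solvent-only control mean plus 3 SD; inconclusive = no clear call, values can overlap the other calls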;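 note: cells exposed to compound for four days before flow analysis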
Rtt109 Vps75: inhibitors of C. albicans Rtt109/Vps75 HAT, primary screen, biochemical, ThioGlo CoA-SH fluorescence, plate reader | AID 540336, 2011 | purified Rtt109/Vps75, 4 h | inhibition, % at 34.9 µM | 330,000 compounds, 0.16% hits | Histone acetyltransferase RTT109 (Candida albicans (strain SC5314 / ATCC MYA-2876)), …;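 active = inhibition of at least 50% in every replicate; inconclusive = best replicate reaches 50% inhibition but some replicates fall short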
Target sequence (Q5AAJ8 whole entry, looked up): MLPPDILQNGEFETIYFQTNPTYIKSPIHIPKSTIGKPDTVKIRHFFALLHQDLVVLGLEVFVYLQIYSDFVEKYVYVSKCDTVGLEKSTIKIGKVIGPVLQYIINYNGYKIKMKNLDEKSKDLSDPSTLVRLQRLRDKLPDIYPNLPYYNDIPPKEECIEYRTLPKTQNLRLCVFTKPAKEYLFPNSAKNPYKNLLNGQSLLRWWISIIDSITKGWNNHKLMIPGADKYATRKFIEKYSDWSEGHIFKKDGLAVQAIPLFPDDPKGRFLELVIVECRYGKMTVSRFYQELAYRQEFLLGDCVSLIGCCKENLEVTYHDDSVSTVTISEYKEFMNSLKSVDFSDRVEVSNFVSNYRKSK
Cardio protect: cardioprotection against H2O2-induced cell death, primary screen, uHTS, H9c2 cells, ATPLite luminescence. 360,000 compounds, 0.63% hits. H9c2 cardiomyocytes, H2O2 injury protection, 2 h. protection from H2O2 cell death, % at 20 µM;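 active = compounds giving at least 50% protection of heart cells from peroxide-induced death in the single-dose screen, raw or plate-pattern-corrected value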
ABHD5-PLIN5 inh: ABHD5-PLIN5 interaction inhibitors, primary screen, cell lysate, split luciferase complementation, luminescence | AID 602281, 2012 | Perilipin-5 (Homo sapiens) + 1-acylglycerol-3-phosphate O-acyltransferase ABHD5 (Homo … | 360,000 compounds, 0.78% hits | Split G. princeps luciferase complementation, 4 h | inhibition, % at 4 µM;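 active = inhibition above the mean inhibition across every tested compound plus 3 SD, cut at about 22% in these data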
DAGLB inh: DAGLB lipase inhibitors, primary screen, biochemical, fluorescence, HTS; inhibition, % at 5.17 µM; Diacylglycerol lipase-beta (Homo sapiens), Q8NCG7; 340,000 compounds, 0.059% hits; HEK293T DAGLB membrane lysate, EnzChek fluorogenic substrate; in the data active = inhibition above about 34%
sPLA2-III inh: human group III sPLA2 inhibitors, primary screen, biochemical, QFRET, BODIPY PC-A2 liposome substrate. 370,000 compounds, 0.56% hits. QFRET BODIPY PC-A2 liposome hydrolysis, fluorescence. AID 743126, 2013. inhibition, % at 12.2 µM. Group 3 secretory phospholipase A2 (Homo sapiens), Q9NZ20;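 active = inhibition above mean plus 3 SD of compounds lying within the high and low control bounds, cut at about 19% in these data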
Of the large screens only hits and unclear results are named; the others gave an inactive call. Shown are actives, neighbours in structure and some others; about 2.9% of the full set was active somewhere.

CCN(CC)c1ccc(C(=O)NN)cc1	Myeloid diff MLP active
O=C(CN1CCC(n2nnc3cc(F)ccc32)CC1)NC1CC1	none
O=C(Cn1ccc2ccccc2c1=O)N1CCN(c2cccc(Cl)c2)CC1	ABHD5-PLIN5 inh 22.2
CC[n+]1c(/C=C2/C=C(C)CC(C)(C)C2)sc2ccc(OC)cc21	Myeloid diff MLP active
CC(C)CC(OC(=O)c1cccs1)C(=O)NCC1CCCO1 (centres undefined)	none
O=C1C2CCCCC2C(=O)N1c1cccc(OS(=O)(=O)c2ccccc2)c1 (centres undefined)	none
CCOC(=O)N1CC=C2C(C#N)=C(N)C(C#N)(C#N)[C@H](c3cccs3)C2C1 (some centres undefined)	none
Cc1c(Cl)cccc1NC(CC(=O)c1ccccc1)C(=O)OCC(=O)c1cccs1 (centres undefined)	none
O=C(CSc1cccc[n+]1[O-])N1CCc2ccccc21	none
Cc1ccc(C2=C/C(=C/c3cccs3)C(=O)O2)cc1	none
CC(C)(C)C(=O)Nc1cccc(-c2nnc(-c3cccc(NC(=O)C(C)(C)C)c3)o2)c1	Cardio protect 64.1
CCCCCc1nc2c(C#N)c(-c3ccc(Cl)cc3)ccn2n1	Myeloid diff MLP active
O=C(NCc1ccccn1)C1CCN(C(=O)c2cc3sccc3n2Cc2ccc(F)cc2)CC1	Myeloid diff MLP active
COC(=O)N1C(=O)[C@@](c2ccccc2)(C2CCCC2)N1C(=O)OC	none (no result: sPLA2-III inh)
CCc1nnc(NC(=O)c2ccc(S(=O)(=O)N3CCCC(C)C3)cc2)s1 (centres undefined)	none
Cc1cc(N)n(-c2nc(-c3cccnc3)nc3ccccc23)n1	Cardio protect 86.4
O=c1c2ccccc2ncn1-c1cccc([N+](=O)[O-])c1	sPLA2-III inh 20
C=CCOc1ccc(C2NC(=O)c3ccccc3O2)cc1 (centres undefined)	none
O=[N+]([O-])c1ccc(Cl)c(/C=N/n2c(-c3ccncc3)n[nH]c2=S)c1	Myeloid diff MLP active
COC(=O)N1C(=O)[C@](c2ccccc2)(C2CCCCC2)N1C(=O)OC	Cardio protect 56
COc1ccc(N2CCN(CCCNC(=O)Cn3c(=O)c4cccn4c4ccccc43)CC2)cc1	none
Cc1ccnc(NS(=O)(=O)c2ccc(NS(C)(=O)=O)cc2)n1	none
C=CCn1c(SCC(=O)NCC2CCCO2)nc2scc(-c3ccccc3)c2c1=O (centres undefined)	none
CC(C(=O)NN)n1nnc(N2CCOCC2)n1 (centres undefined)	none
CCCCCCN1C[C@@H](n2cc(COC(=O)c3ccccc3)nn2)[C@H](O)C[C@@H]1c1ccc(C)cc1	none (no result: Rtt109 Vps75)
COC(=O)[C@]1(Cc2ccccc2)N[C@H](CN(C)C(=O)C2CCCCC2)[C@@H]2C(=O)N(C)C(=O)[C@@H]21	none
Cc1cc(/C=C2\SC(=O)N(C)C2=O)c(C)n1-c1ccc(O)cc1	none
Oc1c(Br)cc(Br)cc1/C=N/c1nccs1	Cardio protect 56.7
Cc1cccc(C(=O)N2CCC(=O)N(C(COCc3cccc(C(F)(F)F)c3)Cc3ccccc3)CC2)c1 (centres undefined)	Myeloid diff MLP active
CCOc1ccc(CN(C)C(=O)[C@H](Cc2ccccc2)NC(=O)OCc2ccccc2)cc1OC	Myeloid diff MLP active
COc1ccc(CCn2c(Br)nc3c2c(=O)[nH]c(=O)n3C)cc1	Myeloid diff MLP inconclusive, Cardio protect 64
O=C1/C(=C/c2cccnc2)CCC/C1=C\c1cccnc1	none (no result: Myeloid diff MLP, Rtt109 Vps75, Cardio protect, ABHD5-PLIN5 inh, DAGLB inh)
O=C(NCc1ccncc1)[C@@H]1CCCN1C(=O)[C@@H]1CCCN1C(=O)c1c(F)cccc1F	none (no result: Rtt109 Vps75, Cardio protect, DAGLB inh)
CCN1C(=O)CCN(C2CCCC2)c2nc(Nc3ccc(C(=O)NC4CCN(C)CC4)cc3OC)ncc21	none
NC(=O)c1nsc(C(=O)N(c2ccccc2)C(C(=O)NC2CCCC2)c2ccc3ncccc3c2)c1N (centres undefined)	Cardio protect 62
CCCCNS(=O)(=O)c1ccc(NC(=O)Cc2ccccc2[N+](=O)[O-])cc1	Rtt109 Vps75 53
CCOC(=O)c1c(-c2ccccc2)csc1NC(=O)/C(C#N)=C/c1ccc(OC)c(OC)c1	Myeloid diff MLP active
Cc1ccc(S(=O)(=O)N2CCCN(c3nc4cc(C)ccc4cc3C#N)CC2)cc1	Myeloid diff MLP active
COc1ccc(NC(=O)C2=C(C)NC(=O)NC2c2cccc(OC)c2OC)c(OC)c1 (centres undefined)	none
N#Cc1cccc(NC(=O)CSc2ccc3c4c(cccc24)C(=O)c2ccccc2-3)c1	Myeloid diff MLP active
O=C(Cn1nnc(-c2ccc(N3CCOCC3)cc2)n1)OC1CCCCC1	none
CCN(CC)CCNC(=O)CCc1n[nH]c(=O)c2ccccc12	Cardio protect 81.3
COc1ccc(NS(=O)(=O)c2cc([N+](=O)[O-])ccc2NN=Cc2ccccc2OCC(=O)O)cc1	none
C/C(=N\NC(=O)CNC(=O)c1ccc(Br)cc1)c1ccco1	none
CNC(=O)NNC(=O)c1csc(-c2ccc(C(F)(F)F)cc2Cl)n1	none (no result: DAGLB inh)
COc1ccc(CN(C)C(=O)C(Cc2ccccc2)NC(=O)c2ccccc2)cc1F (centres undefined)	Cardio protect 50
Cc1cc(C)c2nc(N(CCCN(C)C)C(=O)c3ccc4c(c3)CCCC4)sc2c1	none (no result: Myeloid diff MLP, Rtt109 Vps75, Cardio protect, ABHD5-PLIN5 inh, DAGLB inh)
CC(=O)Nc1cc(C(F)(F)F)ccc1OCC1CCCO1 (centres undefined)	none
COc1ccc(C)cc1NC(=O)c1nnn(Cc2cccc(C(F)(F)F)c2)c1N	Myeloid diff MLP active
O=C(CN1C(=O)C(=O)c2ccccc21)c1ccc(Cl)cc1	none
CCN1/C(=C/c2ccc3cc(C)ccc3[n+]2CC)Sc2ccc3sccc3c21	Myeloid diff MLP active (no result: sPLA2-III inh)
Cc1ccc(-n2cc(CN3CCC(CO)(Cc4cccc(C(F)(F)F)c4)CC3)cn2)cc1	Myeloid diff MLP active (no result: Rtt109 Vps75)
Cn1nc(-c2ccc(Cl)cc2)c2cc(C(=O)NCCCN3CCCC3)sc21	Myeloid diff MLP active
O=c1c2ccccc2nc(/C=C/c2cc(Br)ccc2O)n1CCCO	Cardio protect 50.0
CC[n+]1c(/C=C2\C=C(C)CC(C)(C)C2)sc2ccccc21	none
O=S1(=O)CC(N2CC=CC2)CN1Cc1cn(Cc2ccccc2)nn1 (centres undefined)	none (no result: Rtt109 Vps75, Cardio protect, DAGLB inh)
O=C(COC(=O)/C=C/c1cn(-c2ccccc2)nc1-c1ccc2c(c1)OCCO2)NC1CCS(=O)(=O)C1 (centres undefined)	Cardio protect 56.8
Cc1c(C(=O)NCCN2CCOC2=O)oc2c(F)cccc12	none
Cc1cc(C=O)c(C)n1-c1cc(C(F)(F)F)ccc1N1CCOCC1	Cardio protect 137.9
CN(CC(=O)N1CCCCC1)S(=O)(=O)c1ccc(Cl)cc1	none
CCOC(=O)C1CCN(CCC(=O)Nc2cc(C)ccc2C)CC1	none
